# Source: PubChem BioAssay
# An excerpt weighted towards active compounds, which were near 3.4% of everything screened.
# FBW7 act = human FBW7 E3 ligase activation, primary screen; Q969H0; AlphaScreen FBW7–phospho-cyclin E peptide binding, activator screen; normalized activity (activation), % at 26.1 µM; 650,000 compounds, 0.13% hits; in the data active means normalized activity above about 1.9%;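 further: purified mutant Fbw7 with reduced substrate affinity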
# GPR151 activ = activates the human receptor GPR151. PathHunter beta-arrestin GPR151 cells, luminescence. activation, % at 11.2 µM. Q8TDV0. AID 1508602. 650,000 compounds, 1% hits; in the data active means activation above about 4.9%;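 further: 0% = median of compound wells and 100% = cells with positive control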
# TEAD-YAP block = TEAD-YAP interaction inhibition. HEK-TIYL cells, TEAD-Gal4/YAP UAS-luciferase luminescence. inhibition, % at 9.12 µM. 640,000 compounds, 1.4% hits; in the data active means inhibition above about 32%;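 further: 0% = median of test compound wells and 100% = reference inhibitor wells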
# MITF primary = inhibitors of human MITF; O75030; AlphaScreen MITF homodimerization, bead proximity signal; inhibition, % at 2.6 µM; 650,000 compounds, 0.91% hits; AID 1259374; in the data active means inhibition above about 50%;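 further: 0% = vehicle wells with protein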
# Target sequence (O75030 whole entry, looked up): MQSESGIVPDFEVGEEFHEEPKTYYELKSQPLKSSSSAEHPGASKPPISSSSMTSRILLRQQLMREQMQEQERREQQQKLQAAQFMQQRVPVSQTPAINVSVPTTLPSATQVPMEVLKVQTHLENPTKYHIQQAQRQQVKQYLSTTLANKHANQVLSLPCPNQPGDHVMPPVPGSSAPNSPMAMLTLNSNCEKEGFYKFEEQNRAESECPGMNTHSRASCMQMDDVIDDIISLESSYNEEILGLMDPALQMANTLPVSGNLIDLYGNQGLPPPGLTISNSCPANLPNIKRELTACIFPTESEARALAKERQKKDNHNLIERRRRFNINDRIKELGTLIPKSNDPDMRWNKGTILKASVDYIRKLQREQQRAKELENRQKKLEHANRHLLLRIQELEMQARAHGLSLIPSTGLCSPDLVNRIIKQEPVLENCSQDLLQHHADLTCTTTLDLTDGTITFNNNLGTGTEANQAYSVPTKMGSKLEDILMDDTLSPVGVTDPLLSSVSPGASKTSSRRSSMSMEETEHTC
# An asterisk follows results filed as active.
SMILES,FBW7 act,GPR151 activ,TEAD-YAP block,MITF primary
Cc1ccc(-c2nc3cc(Cl)ccc3c(=O)o2)cc1C,0,-2,-47,-8
N#Cc1ccc(-c2cnc3ccc(NCCc4cccnc4)nn23)cc1,0,-1,34*,15
COc1cc(Nc2nccn3c(-c4ccc(C)cc4)cnc23)cc(OC)c1OC,-1,0,46*,-6
N#C/C(=C\c1cc([N+](=O)[O-])ccc1Cl)c1nn(CCO)c(N)c1C#N,0,0,67*,10
NC(=O)c1ccc(NC(=O)CSc2nnc(-c3ccc(Cl)cc3)n2N)cc1,0,0,6,3
Cc1ccccc1-n1c(=S)sc2c(=O)n(-c3ccc(F)cc3)c(SCC(=O)OCc3ccccc3)nc21,1,-1,2,17
Cc1cccc(C(=O)Nc2sc3c(c2C(N)=O)CC(C)(C)NC3(C)C)c1,0,2,-2,-6
COc1ccc2cc(CNc3ccccc3)c(=O)n(CC(=O)NCCc3ccc(Cl)cc3)c2c1,0,1,-34,20
COc1ccc(-c2c(C#N)c(SCC(=O)c3ccc(F)cc3)nc3c2CCCC3)cc1,0,0,-4,5
CCN1C(=O)N(CC)C(NNC(N)=S)C1NNC(N)=S (centres undefined),0,1,90*,-9
CNC(=O)c1ncccc1Nc1cc(Nc2ccc3[nH]ncc3c2)ncc1C(F)(F)F,0,1,9,3
CCNc1cc(N2CCN(c3ncccn3)CC2)c2noc3c2c1C(=O)c1ccccc1-3,-1,1,7,16
O=C(O)c1ccc(N=Cc2sc3ccccc3c2O)cc1,0,-4,52*,-3
Cc1ccc(NC(=O)c2ccccc2)s1,0,-5,57*,3
CCc1ccccc1NC(=O)CCC(=O)OCC(=O)c1ccc([N+](=O)[O-])cc1,0,1,5,23
CSc1ccc(CN2CCN(C3CCN(Cc4ccccc4)CC3)CC2)cc1,0,-1,15,46
O=C(Nc1nc(CN2CCc3ccccc3C2)cs1)c1ccc(F)cc1,0,1,32*,2
CC(=O)OC(=C(Cl)Cl)c1ccc(C(OC(C)=O)=C(Cl)Cl)cc1,0,4,42*,-1
Cc1ccc(-c2nc3cc(N)ccc3o2)cc1Cl,1,-6,0,-2
Cc1n[nH]c(=O)nc1N/N=C/c1ccc(O)cc1O,-1,-6,42*,97*
CC1CCN(C(=O)Nc2ccc(Cl)cc2)CC1,0,0,-50,19
CCc1ccc2c(c1)/C(=c1/sc3n(c1=O)CN(c1cccc(C(=O)O)c1)CN=3)C(=O)N2,3.9*,-1,-1,3
COc1ccc(NC(=O)/C(C#N)=C\c2ccc(N(C)C)o2)cc1,0,2,33*,-16
O=C(CSc1ncn[nH]1)Nc1ccc(Cl)cc1,0,-1,3,11
CCOC(=O)C1CCCN(C(=O)C2CC(=O)c3sc(NC(=O)c4ccsc4)nc3C2)C1 (centres undefined),0,1,4,7
SMILES,FBW7 act,GPR151 activ,TEAD-YAP block,MITF primary
COc1ccc(/C=N/NC(=O)CCC(=O)Nc2ccc(Cl)cc2C)cc1OC,0,-1,-1,-3
COc1cccc2s/c(=N/C(=S)NC(=O)c3ccc(C(=O)c4ccccc4)cc3)n(C)c12,0,1,13,1
CCCOC(=O)C1=C(C)NC2=C(C(=O)CC(c3ccc(OC)c(OC)c3)C2)C1c1ccccc1F (centres undefined),0,3,41*,-11
COC(=O)C1(CCSC)NC(c2cccs2)C2C(=O)N(c3ccc(F)cc3)C(=O)C21 (centres undefined),0,0,10,18
CC1CCN(Cc2cc(Br)c3cccnc3c2O)CC1,-1,0,47*,69*
COc1ccc2c(c1OC)C(=O)N(c1ccc(OC(F)(F)F)cc1)C2=O,0,0,5,-16
COc1ccc(CNC(=O)CSc2nc3cc4c(cc3cc2C#N)OCCO4)cc1,0,3,61*,4
COc1cc(NS(=O)(=O)c2ccc3[nH]c4c(c3c2)CCCC4)cc(OC)c1OC,0,1,55*,6
Cc1cc(C(=O)NC(C)c2cnn(-c3ccccn3)c2C)nc(C)n1 (centres undefined),0,0,-6,-55
COc1cccc(-c2nnc(-c3ccc(N)cc3)o2)c1,0,-1,41*,-4
CCCCNCCCOc1ccc(OC)cc1,0,0,-5,-4
CCOc1ccccc1NS(=O)(=O)c1ccc(OC)cc1,1,1,47*,13
c1ccc(Nc2nc(Nc3ccccc3)nc(Oc3ccccc3)n2)cc1,0,0,7,12
COc1ccc(-c2nc(NCc3nc4ccccc4[nH]3)c3ncn(-c4ccsc4)c3n2)cc1,0,1,27,16
NC(=O)c1ccc(-c2cc(C(=O)NC3CC3)ccn2)cc1,0,0,-13,-4
CCCC(=O)NC(c1ccc(OC)c(OC)c1)c1ccc2cccnc2c1O (centres undefined),-2,0,88*,45
COc1ccc(C(NC(=O)Cc2ccccc2)c2ccc3cccnc3c2O)cc1OC (centres undefined),-2,1,90*,24
O=C(c1cc(-c2cccc(O)c2)on1)N1CCCCCC1,0,-1,31,-8
CCOc1ccc(NC(=O)Cc2sc(C)nc2C)cc1,0,-1,17,17
COc1cc(C(=O)NCCOc2cc(C)cc(C)c2)cc(OC)c1OC,1,-1,52*,13
CCN(CC)CC(=O)N1CCCc2c1c(=O)oc1ccc(OC(C)=O)cc21,0,0,5,19
COC(=O)Cn1c(=NC(=O)c2ccccc2[N+](=O)[O-])sc2cc(OC)ccc21,0,0,-9,-15
O=C(O)CSc1nc2ccccc2n1CC(=O)NC1CCCCC1,1.9*,-1,-3,1
COc1ccccc1C(=O)NNc1nc2c(C)cccc2s1,0,1,33*,0
CC(=O)C1=C(O)C(=O)N(c2nnn(C)n2)C1c1cccs1 (centres undefined),3.6*,-1,-1,5
O=C(c1ccc(S(=O)(=O)c2ccc(Br)cc2)c([N+](=O)[O-])c1)N1CCCCCC1,0,1,35*,15
Cc1cc(NS(=O)(=O)c2ccc(NC(=O)CCCOc3ccc(Cl)cc3)cc2)no1,2.9*,2,4,1
O=C(CNCCCO)Nc1ccccc1N1CCCCCC1,1,-1,-4,22
CCCNc1nc(N2CCCC(C(=O)N(CC)CC)C2)nc2c1ncn2-c1ccsc1 (centres undefined),0,0,37*,-1
